# PubChem BioAssay AID686978 (National Center for Advancing Translational Sciences (NCATS), 2013)
# In all, about 420,000 compounds went through this assay and about 64,000 (15%) were called active. Roughly 27% stayed inconclusive and do not appear here. These entries were drawn from the full list. Values without a mark were called inactive. The call rests on the fitted dose curve; in most records, active means well fitted inhibition curve with a large enough effect; inconclusive means small, poorly fitted or top-dose-only effect; inactive means flat fitted curve, though single readings scatter.
# Assay: qHTS for Inhibitors of human tyrosyl-DNA phosphodiesterase 1 (TDP1): qHTS in cells in absence of CPT; further: nearly all actives have a fitted effect of over 55% in size
# Settings: DT40 Tdp1-/- hTDP1 cells, no CPT, ATP luminescence, 48 h; activity change, negative = growth inhibition: at 46.2 µM (top of the series)
# Summary of the method: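 Readout: luminescence from CellTiter-Glo after 30 min in the dark at RT. Cells: DT40 Tdp1-/- with stable hTDP1, 400/well. Exposure: compounds alone, ≥48 hr, 37 °C.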
# On the % scale 0 is the no-effect control and ±100 the full control effect; potency means the concentration at half of the fitted maximal effect.
Compound,"activity change, negative = growth inhibition",Potency
Cc1cc(NC(=O)CCC2COc3ccccc3O2)no1 (stereo unspecified),-10.2%,–
COc1ccc(S(=O)(=O)NCCCc2ccccc2)cc1,-27.7%,–
CC(C)(C)OC(=O)NC(Cc1ccccc1)C(=O)NC(CSC1CCCCO1)C(=O)NN (stereo unspecified),0.0689%,–
CC(NC(=O)COC(=O)Cn1cc(C(F)(F)F)ccc1=O)c1ccccc1 (stereo unspecified),3.95%,–
COc1ccccc1C1CC(=O)n2c(nc(-c3ccccc3)c2-c2ccccc2)S1 (stereo unspecified),4.33%,–
O=C(c1ccc(OC2CCN(Cc3ccccn3)CC2)cc1)N1CCCCCC1,-20%,–
CSc1ncccc1C(=O)Nc1nc2ccc(F)cc2s1,-12%,–
COc1ccc(C(=O)NCC(c2ccco2)N2CCc3ccccc32)cc1OC (stereo unspecified),–,16.4 µM (active)
CCC1(C)Cc2c(sc3nc(SC)nc(N)c23)CO1 (stereo unspecified),-40%,–
O=C(O)Cc1ccc(NC(=O)Nc2cccc3ccccc23)cc1,7.53%,–
OC(COc1ccc(Br)cc1)CN1CCCC1 (stereo unspecified),-3.64%,–
O=C(NCc1ccco1)C(c1ccncc1)N(C(=O)Cn1nnc2ccccc21)c1ccccc1 (stereo unspecified),-4.11%,–
CCOc1cc2[nH]c(=S)n(Cc3ccc(C(=O)N4CCN(C)CC4)cc3)c(=O)c2cc1OCC,–,16.4 µM (active)
COc1cc(C(C(=O)NC2CCCC2)N(C(=O)c2ccco2)c2ccccc2C(C)=O)cc(OC)c1OC (stereo unspecified),-27.1%,–
Cc1cccc(C(=O)OCC(=O)Nc2sccc2C(N)=O)c1C,-9.13%,–
CCOC(=O)c1c(NC(C)=O)c2c3c(sc2n1Cc1c(C)cc(C)cc1C)CCCC3,–,13 µM (active)
COC(=O)c1ccc(CSc2nc3cc(Cl)ccc3o2)cc1,-11.2%,–
Cc1cc(NC(=O)COc2ccccc2C#N)no1,14.4%,–
CN(C(=O)COC(=O)c1nc(Cl)ccc1Cl)C1CCS(=O)(=O)C1 (stereo unspecified),8.66%,–
COC(=O)Cc1nc2ccccc2[nH]1,-22.4%,–
Nc1nonc1-c1noc(-c2ccc(Br)o2)n1,-1.12%,–
CCOc1c(OC)cccc1C(=O)NCC1(c2ccccc2)CCCC1,–,6.51 µM (active)
CC(C)COc1ccc(C(=O)OCC(=O)NCCC2=CCCCC2)cc1,-16.4%,–
Cc1ccc2occ(/C=N/NC(=O)c3ccccc3C)c(=O)c2c1,–,14.6 µM (active)
O=C(CCc1ccccc1)NNc1ccc(F)cc1,-26.9%,–
O=C(Nc1ccncc1)c1ccc([N+](=O)[O-])cc1Cl,-29.3%,–

Compound,"activity change, negative = growth inhibition",Potency
COc1ccc(CNC(=O)C(C)NCc2ccccc2Cl)cc1 (stereo unspecified),-7.52%,–
CCOC(=O)c1nn(-c2ccccc2F)c2nc(Nc3ccccc3)cc(=O)n12,-26.7%,–
COc1ccc(N=C2SC(C(=O)Nc3ccc(F)cc3)CC(=O)N2C)cc1 (stereo unspecified),-4.58%,–
CN(C(=O)COC(=O)c1ccc(Br)o1)c1c(N)n(Cc2ccccc2)c(=O)[nH]c1=O,-17.2%,–
CC(C)c1ccc(CC(=O)N2CCC2(C)C(=O)NS(=O)(=O)c2ccc(C(C)(C)C)cc2)cc1 (stereo unspecified),-8.67%,–
CCc1nnc(NC(=O)C2CC(=O)N(c3ccc4c(c3)OCCO4)C2)s1 (stereo unspecified),–,18.4 µM (active)
CC(=O)N1CCOc2ccc(S(=O)(=O)N3CCC(C(=O)Nc4ccccc4F)CC3)cc21,2%,–
CCCC(=O)N1CCC(CCC(=O)NC2CC2)CC1,3.6%,–
CCOC(=O)N1CCN(Cc2nc(N)nc(Nc3ccc(C)cc3)n2)CC1,2.14%,–
Cc1ccc(C(C[N+](=O)[O-])c2c(C)cc3ccccn23)cc1 (stereo unspecified),–,16.4 µM (active)
C/C=C(/C)C(=O)Nc1cccc(C2=NOC3(C2)C[C@@H](C(N)=O)N(C(=O)C2(C)CC2)C3)c1 (stereo partly specified),-16.5%,–
CCOC(=O)c1sc(=NC(=O)/C=C/c2cccs2)n(C)c1C,-22.9%,–
CCOc1ccc(N2CC(c3nc4ccccc4n3CCOc3ccc(OC)cc3)CC2=O)cc1 (stereo unspecified),–,23.1 µM (active)
CCOC(=O)c1[nH]cnc1C(=O)NC1CCCCC1,-10.9%,–
NC(=O)CCN1CCN(S(=O)(=O)/C=C/c2ccccc2)CC1,-3.19%,–
COc1ccc(NC(=O)c2cc(-c3ccc(C)cc3)on2)cc1,3.31%,–
CCOC1=C2[C@H]([C@H]3C(=O)N(c4ccccc4)C(=O)[C@H]3C1)[C@@H](c1ccccc1)N(S(=O)(=O)c1ccc(C)cc1)[C@H]2c1ccccc1,-12.7%,–
COc1cc(C(=O)N[C@@H](C)C(=O)NCc2ccco2)cc(OC)c1OC,-2.61%,–
CCOC(=O)C1CCN(C(=O)Nc2cccc(OC)c2)CC1,-16.6%,–
CC(C)(C)c1ccc(C(=O)C[N+]2(C)CCCc3ccccc32)cc1 (stereo unspecified),–,1.58 µM (active)
O=C(CSc1nc2nccnc2c(=O)n1CCc1c[nH]c2ccccc12)Nc1ccccc1F,–,8.2 µM (active)
COc1ccc(N2CCC(N3CCN(C)C(CCO)C3)CC2)cc1 (stereo unspecified),25.1%,–
Cc1cc2c(cc1S(=O)(=O)NCc1ccc(Cl)cc1)OCC(=O)N2,2.83%,–
COC(=O)c1sc2[nH]c(=S)n(N)c(=O)c2c1C,-7.88%,–
CCOc1ccc(S(=O)(=O)NCCCn2ccnc2)cc1NC(C)=O,-20.8%,–
